# Out of some 5,500 compounds screened, about 2,000 (36%) were called active. Roughly 18% stayed inconclusive and do not appear here. Cut-off read from the data, not from the text of the source: active = normalized growth mostly below about 0.91 (no sharp cut-off); inconclusive = no clear call, values can overlap the other calls; inactive = mostly above about 0.92. Some of the results follow.
# Assay: chemical genetic growth profiling, strain panel (AID 1159580);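 note: tested at 20 µM; growth read once vehicle control cultures reached saturation at 30 °C; 1 = growth at the plate median or of vehicle wells; lower values mean less growth of the strain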
# Conditions: growth OD
compound,measurement,setting,value
COc1ccc(-c2coc3c(O)c(OC)ccc3c2=O)cc1,normalized growth,"S. cerevisiae deletion strains, locus YKL009W, strain mrt4, active compounds read low",0.865 (active)
same,normalized growth,"S. cerevisiae deletion strains, locus YKL068W, active compounds read low",0.94 (active)
same,normalized growth,"S. cerevisiae deletion strains, locus YKL085W, strain MDH1 (second series), active compounds read low",0.935 (inactive)
same,normalized growth,"S. cerevisiae deletion strains, locus YKL085W, strain MDH1, active compounds read low",0.935 (inactive)
same,normalized growth,"S. cerevisiae deletion strains, locus YKL160W, strain elf1, active compounds read low",0.869 (active)
same,normalized growth,"S. cerevisiae deletion strains, locus YKL190W, strain CNB1, active compounds read low",0.932 (inactive)
same,normalized growth,"S. cerevisiae deletion strains, locus YKR001C, strain vps1, active compounds read low",0.82 (active)
same,normalized growth,"S. cerevisiae deletion strains, locus YKR026C, strain gcn3, active compounds read low",0.967 (inactive)
same,normalized growth,"S. cerevisiae deletion strains, locus YKR091W, strain srl3, active compounds read low",0.961 (inactive)
same,normalized growth,"S. cerevisiae deletion strains, locus YLL001W, strain dnm1, active compounds read low",0.914 (inactive)
same,normalized growth,"S. cerevisiae deletion strains, locus YLL026W, active compounds read low",0.966 (inactive)
same,normalized growth,"S. cerevisiae deletion strains, locus YLL041C, strain sdh2, active compounds read low",0.956 (inactive)
same,normalized growth,"S. cerevisiae deletion strains, locus YLR027C, strain aat2, active compounds read low",0.964 (inactive)
same,normalized growth,"S. cerevisiae deletion strains, locus YLR039C, strain RIC1, active compounds read low",0.491 (active)
same,normalized growth,"S. cerevisiae deletion strains, locus YLR058C, strain SHM2, active compounds read low",0.9 (inactive)
same,normalized growth,"S. cerevisiae deletion strains, locus YLR102C, strain apc9, active compounds read low",0.941 (inactive)
same,normalized growth,"S. cerevisiae deletion strains, locus YLR113W, strain HOG1, active compounds read low",0.994 (inactive)
same,normalized growth,"S. cerevisiae deletion strains, locus YLR221C, strain rsa3, active compounds read low",0.957 (inactive)
same,normalized growth,"S. cerevisiae deletion strains, locus YLR258W, strain gsy2, active compounds read low",0.925 (inactive)
same,normalized growth,"S. cerevisiae deletion strains, locus YLR262C, strain YPT6 (second series), active compounds read low",0.736 (active)
same,normalized growth,"S. cerevisiae deletion strains, locus YLR268W, strain sec22, active compounds read low",0.766 (active)
same,normalized growth,"S. cerevisiae deletion strains, locus YLR320W, strain mms22, active compounds read low",0.827 (active)
same,normalized growth,"S. cerevisiae deletion strains, locus YLR330W, strain CHS5, active compounds read low",0.838 (active)
same,normalized growth,"S. cerevisiae deletion strains, locus YLR342W, strain FKS1 (second series), active compounds read low",0.843 (inactive)
same,normalized growth,"S. cerevisiae deletion strains, locus YLR342W, strain FKS1, active compounds read low",0.963 (inactive)
same,normalized growth,"S. cerevisiae deletion strains, locus YLR357W, strain rsc2, active compounds read low",0.899 (inactive)
same,normalized growth,"S. cerevisiae deletion strains, locus YLR370C, strain arc18, active compounds read low",0.974 (inactive)
same,normalized growth,"S. cerevisiae deletion strains, locus YLR371W, strain rom2, active compounds read low",0.922 (inactive)
same,normalized growth,"S. cerevisiae deletion strains, locus YLR384C, strain iki3, active compounds read low",0.989 (inactive)
same,normalized growth,"S. cerevisiae deletion strains, locus YLR418C, strain cdc73, active compounds read low",0.722 (active)
same,normalized growth,"S. cerevisiae deletion strains, locus YML016C, strain PPZ1, active compounds read low",0.925 (inactive)
same,normalized growth,"S. cerevisiae deletion strains, locus YML032C, strain rad52, active compounds read low",0.862 (active)
same,normalized growth,"S. cerevisiae deletion strains, locus YML120C, strain ndi1, active compounds read low",0.893 (active)
same,normalized growth,"S. cerevisiae deletion strains, locus YML124C, strain tub3, active compounds read low",0.937 (inactive)
same,normalized growth,"S. cerevisiae deletion strains, locus YMR058W, strain fet3, active compounds read low",0.952 (inactive)
same,normalized growth,"S. cerevisiae deletion strains, locus YMR078C, strain ctf18, active compounds read low",0.864 (active)
same,normalized growth,"S. cerevisiae deletion strains, locus YMR125W, strain sto1, active compounds read low",0.964 (inactive)
same,normalized growth,"S. cerevisiae deletion strains, locus YMR129W, active compounds read low",0.969 (inactive)
same,normalized growth,"S. cerevisiae deletion strains, locus YMR205C, strain PFK2, active compounds read low",0.824 (active)
same,normalized growth,"S. cerevisiae deletion strains, locus YMR223W, strain ubp8, active compounds read low",0.881 (active)
same,normalized growth,"S. cerevisiae deletion strains, locus YMR231W, strain pep5, active compounds read low",0.987 (inactive)
same,normalized growth,"S. cerevisiae deletion strains, locus YMR307W, strain GAS1, active compounds read low",0.58 (active)
same,normalized growth,"S. cerevisiae deletion strains, locus YNL067W, strain RPL9B, active compounds read low",0.959 (inactive)
same,normalized growth,"S. cerevisiae deletion strains, locus YNL071W, strain lat1, active compounds read low",0.571 (active)
same,normalized growth,"S. cerevisiae deletion strains, locus YNL128W, strain TEP1, active compounds read low",0.889 (inactive)
same,normalized growth,"S. cerevisiae deletion strains, locus YNL183C, strain NPR1, active compounds read low",0.952 (inactive)
same,normalized growth,"S. cerevisiae deletion strains, locus YNL209W, strain ssb2, active compounds read low",0.948 (inactive)
same,normalized growth,"S. cerevisiae deletion strains, locus YNL233W, strain BNI4, active compounds read low",0.879 (inactive)
same,normalized growth,"S. cerevisiae deletion strains, locus YNL248C, strain rpa49, active compounds read low",0.965 (inactive)
same,normalized growth,"S. cerevisiae deletion strains, locus YNL250W, strain rad50, active compounds read low",0.928 (inactive)
same,normalized growth,"S. cerevisiae deletion strains, locus YNL271C, strain bni1, active compounds read low",0.941 (inactive)
same,normalized growth,"S. cerevisiae deletion strains, locus YNL298W, strain CLA4, active compounds read low",0.904 (active)
same,normalized growth,"S. cerevisiae deletion strains, locus YNL307C, strain MCK1, active compounds read low",0.595 (active)
same,normalized growth,"S. cerevisiae deletion strains, locus YNL322C, strain KRE1 (second series), active compounds read low",0.839 (active)
same,normalized growth,"S. cerevisiae deletion strains, locus YNL322C, strain KRE1, active compounds read low",0.939 (inactive)
same,normalized growth,"S. cerevisiae deletion strains, locus YNR049C, strain mso1, active compounds read low",0.995 (inactive)
same,normalized growth,"S. cerevisiae deletion strains, locus YNR052C, strain pop2, active compounds read low",0.925 (inactive)
same,normalized growth,"S. cerevisiae deletion strains, locus YOL012C, strain htz1",0.727 (inactive)
same,normalized growth,"S. cerevisiae deletion strains, locus YOL147C, strain pex11, active compounds read low",0.836 (active)
same,normalized growth,"S. cerevisiae deletion strains, locus YOR001W, strain rrp6, active compounds read low",0.974 (inactive)
same,normalized growth,"S. cerevisiae deletion strains, locus YOR061W, strain CKA2, active compounds read low",0.912 (inactive)
same,normalized growth,"S. cerevisiae deletion strains, locus YOR069W, strain VPS5, active compounds read low",0.941 (inactive)
same,normalized growth,"S. cerevisiae deletion strains, locus YOR070C, strain gyp1, active compounds read low",0.994 (inactive)
same,normalized growth,"S. cerevisiae deletion strains, locus YOR080W, strain dia2, active compounds read low",0.992 (inactive)
same,normalized growth,"S. cerevisiae deletion strains, locus YOR083W, strain WHI5, active compounds read low",0.902 (inactive)
same,normalized growth,"S. cerevisiae deletion strains, locus YOR106W, strain vam3, active compounds read low",0.882 (inactive)
same,normalized growth,"S. cerevisiae deletion strains, locus YOR136W, strain idh2, active compounds read low",0.927 (inactive)
same,normalized growth,"S. cerevisiae deletion strains, locus YOR144C, strain elg1, active compounds read low",0.894 (active)
same,normalized growth,"S. cerevisiae deletion strains, locus YOR184W, strain ser1, active compounds read low",0.708 (active)
same,normalized growth,"S. cerevisiae deletion strains, locus YOR231W, strain MKK1, active compounds read low",1.02 (inactive)
same,normalized growth,"S. cerevisiae deletion strains, locus YOR265W, strain rbl2, active compounds read low",0.984 (inactive)
same,normalized growth,"S. cerevisiae deletion strains, locus YOR270C, strain vph1, active compounds read low",0.888 (inactive)
same,normalized growth,"S. cerevisiae deletion strains, locus YOR290C, strain snf2, active compounds read low",0.807 (active)
same,normalized growth,"S. cerevisiae deletion strains, locus YOR316C, strain cot1, active compounds read low",0.943 (inactive)
same,normalized growth,"S. cerevisiae deletion strains, locus YPL051W, strain arl3, active compounds read low",0.87 (active)
same,normalized growth,"S. cerevisiae deletion strains, locus YPL078C, strain atp4, active compounds read low",0.836 (active)
same,normalized growth,"S. cerevisiae deletion strains, locus YPL106C, strain sse1, active compounds read low",0.903 (inactive)
same,normalized growth,"S. cerevisiae deletion strains, locus YPL240C, strain hsp82, active compounds read low",0.946 (inactive)
same,normalized growth,"S. cerevisiae deletion strains, locus YPL256C, strain CLN2, active compounds read low",0.989 (inactive)
same,normalized growth,"S. cerevisiae deletion strains, locus YPR119W, strain clb2, active compounds read low",0.928 (active)
same,normalized growth,"S. cerevisiae deletion strains, locus YPR141C, strain kar3, active compounds read low",0.932 (inactive)
same,normalized growth,"S. cerevisiae deletion strains, locus YPR163C, strain tif3, active compounds read low",0.694 (active)
same,normalized growth,"S. cerevisiae deletion strains, locus YPR167C, strain met16, active compounds read low",0.926 (inactive)
same,normalized growth,"S. cerevisiae deletion strains, strain wtn01, active compounds read low",0.846 (active)
same,normalized growth,"S. cerevisiae strains, strain wild type, active compounds read low",0.83 (active)
